Holding throughout (assay): NCI-60 one-dose screen, 48 h (100 = growth as untreated, 0 = no growth, -100 = all killed)
Assay [1] relates to K-562 leukemia. To be noted: 10 µM unless noted.
Assay [2] concerns MALME-3M melanoma. To be noted: 10 µM unless noted.
The test system of assay [3] is MDA-MB-231 breast. The conditions noted are these: 10 µM unless noted.
In assay [4] the test system is RXF 393 renal. The conditions noted are these: 10 µM unless noted.
Assay [5] relates to SF-268 CNS. To be noted: 10 µM unless noted.
Assay [6] has as its system SF-295 CNS. To be noted: 10 µM unless noted.
Assay [7] relates to SF-539 CNS. To be noted: 10 µM unless noted.
The test system of assay [8] is UACC-257 melanoma. The conditions noted are these: 10 µM unless noted.
Assay [9] deals with M14 melanoma. The conditions noted are these: 10 µM unless noted.
For assay [10], the system named is HCT-15 colon. The conditions noted are these: 10 µM unless noted.
In assay [11] the test system is HT29 colon. To be noted: 10 µM unless noted.
In assay [12] the test system is SNB-75 CNS. To be noted: 10 µM unless noted.
Assay [13] concerns SNB-19 CNS. To be noted: 10 µM unless noted.
The test system of assay [14] is U251 CNS. The conditions noted are these: 10 µM unless noted.
For assay [15], the system named is PC-3 prostate. To be noted: 10 µM unless noted.
Assay [16] relates to SK-MEL-5 melanoma. The conditions noted are these: 10 µM unless noted.
The subject of assay [17] is UACC-62 melanoma. The conditions noted are these: 10 µM unless noted.
Assay [18] relates to LOX IMVI melanoma. To be noted: 10 µM unless noted.
Assay [19] relates to SK-MEL-28 melanoma. The conditions noted are these: 10 µM.
Assay [20] concerns SK-MEL-2 melanoma. To be noted: 10 µM unless noted.

Compounds without any hit were thinned out: in the full panel of roughly 83,000, 20% have a hit.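 Testing used 96-well plates and a 48-hour single-concentration exposure. Example: -40 means 40% of the starting cells died.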 Values without a mark were called inactive. Active and inactive are the calls of the source. The calls were made as follows: active = growth percent below 10; inactive = the rest.

In PubChem BioAssay (NCI) one finds growth data, which are given here for eight molecules.

In the case of `CC1CCCCN1CCCNC(=O)c1ccc2c(c1)sc1nc(-c3ccc(F)cc3)cn12` (stereo not given), the growth is 77% in [1]; 98.3% in [2]; 75.2% in [3]; 91.7% in [4]; 92.8% in assay [5]; 109% in assay [6]. Besides, the growth in assay [7] was 98.6%; in assay [8], 124%; in [9] it was 97.1%; in assay [10], 104%; in assay [11], 92.8%; in assay [12], 83.5%. For the same molecule, the growth in assay [13] is 104%; in [14], 99.1%; in assay [15] it was 83.8%; in assay [16], 99.3%; in assay [17], 100%; in assay [18], 93.1%. Besides, the growth in assay [19] was 104%; in assay [20], 103%.

As for `Cn1cc([C@@H]2Nc3ccc4[nH]ncc4c3[C@H]3[C@H]4CCC(C4)[C@H]32)c(C(F)(F)F)n1`, the growth in assay [1] is 15.7%; in [2] it was 40.2%; in assay [3], 61.6%; in assay [4] it was 53.4%; in assay [5], 53%; in [6], 37.7%. Moreover, the growth in assay [7] is 41.1%; in assay [8], 50.1%; in assay [9], 27.5%; in assay [10] it was 30.8%; in assay [11] it was 16%; in [12] it was 13.1%. In addition, the growth was 50.7% in assay [13]; 42.5% in [14]; 52.1% in [15]; 30.5% in assay [16]; 30.4% in assay [17]; 44.2% in assay [18]. In addition, the growth was 62% in assay [19] and 21.1% in assay [20].

As to `O=C(Nc1ccc(N2CCNCC2)cn1)c1[nH]ncc1Nc1ncnc2sccc12`, the growth is -60.1% (active) in assay [1]; -67.7% (active) in [2]; -35.8% (active) in assay [3]; 46.6% in assay [4]; 40.8% in [5]; 97.3% in assay [6]. Further, the growth in assay [7] was -28.8% (active); in [8] it was 69.8%; in assay [9] it was -61.3% (active); in [10], 69.7%; in assay [11], 2.95% (active); in [12] it was 59.5%. The growth in [13] is 48.7%; in assay [14] it was -51.1% (active); in [15] it was 23.7%; in assay [16], 58.2%; in [17] it was 74.7%; in assay [18], -75.1% (active). Further, the growth in assay [19] is -81.4% (active); in [20], 85.7%.

Turning to `O=C(Nc1ccc(N2CCNCC2)cc1)c1[nH]ncc1Nc1ncnc2sc3c(c12)CCC3`, the growth in assay [1] is -62.7% (active); in assay [2], -75.9% (active); in assay [3] it was -84.9% (active); in assay [4], -90.8% (active); in assay [5], -72.3% (active); in assay [6] it was -77.2% (active). Further, the growth is -98.8% (active) in [7]; 26% in [8]; -91.1% (active) in [9]; -85.7% (active) in assay [10]; -67.3% (active) in assay [11]; -99.5% (active) in assay [12]. For the same molecule, the growth in assay [13] is -99.5% (active); in assay [14], -96.5% (active); in assay [15] it was -83.6% (active); in assay [16] it was -97.4% (active); in assay [17], -85.1% (active); in assay [18], -91.4% (active). In addition, the growth in assay [19] is -84.7% (active); in assay [20], 4.15% (active).

`CN(C)c1ccc(N=Cc2ccc(N3CCOCC3)cc2)cc1`: the growth in [1] was 56.6%; in [2] it was 81.8%; in [3], 48.2%; in assay [4] it was 130%; in assay [5], 84.7%; in assay [6], 83.3%. For the same molecule, the growth in [7] was 31.6%; in assay [8], 84.8%; in [9] it was 71.2%; in assay [10] it was 77.3%; in assay [11], 84.2%; in assay [12] it was 81.3%. Besides, the growth was 90.9% in [13]; 46.6% in assay [14]; 54.1% in assay [15]; 82% in [16]; 84.8% in assay [17]; 74.3% in [18]. Further, the growth in [19] was 114%; in [20] it was 67.2%.

Turning to `CN1C(=O)N(C)C2Nn3c(s/c(=C4\C(=O)N(CCc5ccccc5)c5ccccc54)c3=O)=NC21` (stereo not given), the growth is 34.9% in assay [1]; 85.1% in [2]; 80.5% in assay [3]; 64.1% in [4]; 60.9% in [5]; 72% in assay [6]. Besides, the growth in assay [7] is 48.4%; in assay [8], 62.3%; in assay [9], 57.3%; in assay [10], 44.6%; in assay [11], 38.4%; in assay [12] it was 48.2%. Also, the growth in assay [13] is 85.7%; in assay [14], 77.8%; in assay [15], 44.4%; in assay [16], 27.4%; in [17] it was 44.7%; in [18], 54.8%. The growth was 76.4% in assay [19] and 69.3% in assay [20].

On to `Cn1nc(C(C)(C)C)cc1NC(=O)Cc1ccc(/C=C2\C(=O)Nc3ccccc32)cc1`, for which the growth in assay [1] was 22.3%; in assay [2] it was 58%; in assay [3], 66.4%; in assay [4] it was 70.9%; in assay [5], 63.1%; in assay [6] it was 51.7%. For the same molecule, the growth in [7] was 54.9%; in assay [8] it was 41.4%; in assay [9] it was 56.5%; in assay [10] it was 48.4%; in assay [11] it was 58.4%; in assay [12], 75.1%. Moreover, the growth in assay [13] was 63.9%; in assay [14], 55.5%; in assay [15] it was 42.1%; in assay [16], 5.57% (active); in assay [17], 41%; in assay [18], 53.8%. The growth is 76.7% in assay [19] and 54.3% in assay [20].

Take `Cn1cc(-c2ccc3ncc(-c4ccc(CC(=O)Nc5cc(C(C)(C)C)no5)cc4)nc3c2)cn1`: the growth in assay [1] was 22.5%; in [2], 25%; in [3], 28.7%; in assay [4] it was 32.3%; in assay [5], 36%; in [6] it was 47.2%. Moreover, the growth was 27.3% in assay [7]; 61.2% in [8]; 34.6% in assay [9]; 16.3% in [10]; 51.6% in [11]; 43.7% in assay [12]. Besides, the growth in assay [13] was 62.6%; in assay [14] it was 40.8%; in assay [15], 49.7%; in assay [16], 28.7%; in assay [17], 42.6%; in assay [18], 45.7%. Moreover, the growth is 53.2% in [19] and 38.1% in assay [20].
